PubChem BioAssay (NCATS)
Values joined by “and” are separate entries in the source; they are usually repeats but may differ in a detail not shown here. Equal values may be shown once. Records with an inconclusive call do not appear. Active and inactive are the calls of the source. Unless noted, the call rests on the fitted dose curve; in most records, active means well fitted curve in the direction sought with a large enough effect; inconclusive means small, poorly fitted or top-dose-only effect, or another doubt; inactive means no such curve, though single readings can be large; an effect the other way counts as inactive or inconclusive.

Assays:
[1] = Cell Viability - Hek293 (AID 427;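 active means compounds whose dose-response curve shows a full or clear partial loss of cell viability, called from curve shape rather than a numeric limit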;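 further: potency means the concentration at half of the fitted maximal effect; cells exposed to compound for 40 hours at 37 °C before reading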); settings: qHTS
Summary of the method: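 qHTS, human embryonic kidney (adenovirus-transformed) cells; 40 hr cpd, 37 °C; CellTiter-Glo ATP luminescence. Norm: DMSO = 0, 100 uM tamoxifen = 100% inhibition. Hill-fit AC50.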

[2] = Cell Viability - N2a (AID 540); settings: N2a mouse neuroblastoma cell viability; at 92.2 µM (top of the series);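 further: cells exposed to compound for 40 h at 37 °C; plate controls were DMSO alone for no effect and tamoxifen control for full effect; nearly all actives have a fitted effect of over 45% in size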
Summary of the method: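 First, 1500 N2a cells per well incubate 5 hr at 37 °C; next, compounds are added and incubated 40 hr at 37 °C; finally CellTiter-Glo is added and luminescence read after 20 min, with AC50 derived by Hill modeling.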

[3] = Cellular Toxicity (caspase-3) Hek293 (AID 664); settings: HEK293 caspase-3 activation, DMSO = 0%, 100 µM tamoxifen = 100%; series mostly up to 92.2 µM;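 further: cells exposed to compound for 16 h at 37 °C before readout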
Summary of the method: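 Activation of caspase-3/7 is measured as increased luminescence from cleaved peptide-aminoluciferin substrate in HEK293 cells treated 16 hours at 37 °C. AC50 values come from Hill-equation fits of concentration-response data.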

[4] = Cell Viability - LYMP2-001 (AID 921); settings: LYMP2-001 lymphoblastoid cell viability; series mostly up to 92.2 µM;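 further: cells exposed to compound for 24 h at 37 °C; 0% = DMSO only and full inhibition = tetraoctylammonium bromide control wells; nearly all actives have a fitted effect of over 70% in size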
Summary of the method: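 Steps: seed 2500 lymphoblastoid cells/well; 5 hr, 37 C; add compound; 24 hr, 37 C; CellTiter-Glo reagent, 30 min room temperature; read luminescence. Concentration-response modeled by Hill equation for AC50.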

[5] = MultiTox-Fluor Cytotoxicity Assay - LYMP1-003 - Live Cells (AID 962); settings: LYMP1-003 lymphoblastoid cells, MultiTox-Fluor live-cell protease fluorescence; series mostly up to 92.2 µM;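 further: cells exposed to compound for 16 hours at 37 °C; 0% = DMSO only and full loss = 92 µM tetraoctylammonium bromide; cytotoxic hits lower the live-cell protease signal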
Summary of the method: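 Cells plated at 2500 per well and incubated 5 hr; compounds added and incubated 16 hr at 37 C; MultiTox-Fluor reagent added for 60 min at room temperature; fluorescence of liberated AFC measured at 405/510 nm.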

[6] = Cell Viability - LYMP1-003 - Assay at 40 hr (AID 964); settings: LYMP1-003 lymphoblastoid viability; series mostly up to 92.2 µM; further: on the % scale 0 is the no-effect control and ±100 the full control effect; nearly all actives have a fitted effect of over 60% in size
Summary of the method: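 This qHTS cytotoxicity screen treats human lymphoblastoid cells (LYMP1-003) with compounds for 40 hr and quantifies cellular ATP via luciferase luminescence.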

[7] = Cell Viability - LYMP2-005 (AID 967); settings: LYMP2-005 lymphoblastoid cell viability; series mostly up to 92.2 µM;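 further: cells exposed to compound for 24 h at 37 °C; plate controls were DMSO only for no effect and 92 µM tetraoctylammonium bromide control for full effect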
Summary of the method: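 Acute cytotoxicity is scored as a concentration-dependent drop in intracellular ATP in human lymphoblastoid LYMP2-005 cells after 24 h compound treatment. ATP is quantified by luciferase luminescence, and AC50 is derived by Hill-equation modelling.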

[8] = Cell Viability - LYMP2-011 (AID 969); settings: LYMP2-011 lymphoblastoid cells viability; series mostly up to 92.2 µM;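 further: cells exposed to compound for 24 hours; 0% = DMSO only and full inhibition = 92 µM tetraoctylammonium bromide; nearly all actives have a fitted effect of over 60% in size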
Summary of the method: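 Acute toxicity is scored as a concentration-dependent drop in intracellular ATP of a human lymphoblastoid line after 24 hr treatment. Values are AC50s modeled with the Hill equation.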

[9] = Cell Viability - LYMP2-017 (AID 972); settings: LYMP2-017 lymphoblastoid cell viability; series mostly up to 92.2 µM;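 further: cells exposed to compound for 24 hours at 37 °C; on the % scale 0 is the no-effect control and ±100 the full control effect; nearly all actives have a fitted effect of over 55% in size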
Summary of the method: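 Steps: plate 2500 lymphoblastoid cells per well; incubate 5 hr at 37 C; add compound across a concentration series and incubate 24 hr at 37 C; add CellTiter-Glo and read luminescence after 30 min at room temperature; fit Hill curves for AC50.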

[10] = Cell Viability - LYMP2-019 (AID 973); settings: LYMP2-019 lymphoblastoid cell line viability; series mostly up to 92.2 µM;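 further: cells exposed to compound for 24 h at 37 °C; 0% = DMSO alone and full effect = 92 µM tetraoctylammonium bromide; nearly all actives have a fitted effect of over 55% in size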
Summary of the method: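 Cells plated at 2500/well and allowed 5 hr at 37 C before compound addition. After 24 hr incubation, CellTiter-Glo reagent was added, plates sat 30 min at room temperature, and luminescence was recorded.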

[11] = Cell Viability - LYMP2-023 (AID 975); settings: LYMP2-023 lymphoblastoid cell viability; series mostly up to 92.2 µM;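 further: cellular ATP measured by luciferase luminescence as viability proxy; cells exposed to compound for 24 hours at 37 °C; plate controls were DMSO only for no effect and 92 µM tetraoctylammonium bromide control for full effect; nearly all actives have a fitted effect of over 55% in size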
Summary of the method: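 Concentration-dependent drop in intracellular ATP measures acute cytotoxicity in a human lymphoblastoid line treated for 24 hours in complete culture medium. AC50 values are taken from Hill-equation fits of qHTS data.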

[12] = Cell Viability - LYMP2-010 (AID 981); settings: LYMP2-010 lymphoblastoid cell viability, qHTS; series mostly up to 92.2 µM;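 further: cells exposed to compound for 24 hours at 37 °C; on the % scale 0 is the no-effect control and ±100 the full control effect; nearly all actives have a fitted effect of over 55% in size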
Summary of the method: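 Acute toxicity is scored as a concentration-dependent loss of cellular ATP in human lymphoblastoid cells after 24 hr compound exposure in complete medium. Tetraoctylammonium bromide is the positive control.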

[13] = Cell Viability - LYMP2-016 (AID 984); settings: LYMP2-016 lymphoblastoid cell viability, qHTS; series mostly up to 92.2 µM
Summary of the method: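 Cells were seeded at 2500 per well and rested 5 hr before a 24 hr compound exposure at 37 C. Viability was then gauged as cellular ATP by luciferase luminescence, with AC50 values fitted to the Hill equation.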

[14] = Cell Viability - LYMP2-018 (AID 985); settings: LYMP2-018 lymphoblastoid cells, viability (qHTS); series mostly up to 92.2 µM;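 further: plate controls were DMSO only for no effect and tetraoctylammonium bromide at 92 µM for full effect; nearly all actives have a fitted effect of over 50% in size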
Summary of the method: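 Acute cytotoxicity is scored as a concentration-dependent drop in intracellular ATP after 24 hr exposure of the lymphoblastoid line in complete culture medium, measured by luciferase luminescence. Potency is expressed as AC50 from Hill modelling.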

[15] = Cell Viability - LYMP2-020 (AID 986); settings: series mostly up to 92.2 µM
Summary of the method: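 Acute cytotoxicity in a human lymphoblastoid line is scored as a concentration-dependent fall in cellular ATP after 24 hr at 37 C in complete medium. The positive control is tetraoctylammonium bromide, and potency is given as Hill-fit AC50.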

[16] = Cell Viability - LYMP2-022 (AID 987); settings: LYMP2-022 lymphoblastoid cell viability; series mostly up to 92.2 µM
Summary of the method: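 Acute toxicity in a human lymphoblastoid line is scored as decreased intracellular ATP after 24 hr compound treatment at 37 C. ATP is measured by CellTiter-Glo luminescence; curves are fitted with the Hill equation to give AC50.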

[17] = Cell Viability - LYMP2-026 (AID 989); settings: LYMP2-026 lymphoblastoid cell viability, qHTS; series mostly up to 92.2 µM;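 further: cells exposed to compound for 24 h at 37 °C; on the % scale 0 is the no-effect control and ±100 the full control effect; nearly all actives have a fitted effect of over 50% in size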
Summary of the method: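 Concentration-dependent loss of intracellular ATP in human lymphoblastoid cells after 24 hr at 37 C, quantified by luciferase luminescence. AC50 derived from standard Hill equation.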

[18] = Cell Viability - LYMP1-002 - Assay at 40 hr (AID 994); settings: LYMP1-002 lymphoblastoid cell viability; series mostly up to 92.2 µM;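 further: 0% = DMSO only and full inhibition = 92 µM tetraoctylammonium bromide; nearly all actives have a fitted effect of over 60% in size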
Summary of the method: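 Viability in the human lymphoblastoid line was measured as intracellular ATP via CellTiter-Glo after 40 hr compound exposure. Tetraoctylammonium bromide served as positive control.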

[19] = qHTS assay for small molecule disruptors of the mitochondrial membrane potential - 5 hr assay (AID 651755; calls by dose curve; further: on the % scale 0 is the no-effect control and ±100 the full control effect; nearly all actives have a fitted effect of over 40% in size); settings: JC-1-type ratio dye; series mostly up to 92.2 µM
Summary of the method: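 HepG2 cells (2,000/well), attached overnight, exposed to compound 5 hr at 37C, then Mito-MPS dye 30 min. Fluorescence read for monomers (490/535 nm) and aggregates (540/590 nm).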

[20] = target: Thyroid hormone receptor beta (Homo sapiens) (UniProt P10828); test: qHTS assay for small molecule antagonists of thyroid hormone receptor beta signaling (AID 588547; active means well fitted inhibition curve with a large enough effect in the signal ratio, with a control signal flat, not every such curve was filed as active; the % refers to the signal ratio;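 further: cells stimulated with 0.4 nM T3 agonist during compound exposure; on the % scale 0 is the no-effect control and ±100 the full control effect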); settings: TR-UAS-bla HEK293, beta-lactamase ratio, antagonist mode, 18 h
Summary of the method: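 TR-UAS-bla GripTite HEK293 cells in 2% charcoal/dextran FBS medium; compounds 0.59 nM to 92 uM with T3 at 0.4nM final, 18 h at 37 C. Beta-lactamase read by CCF4 fluorescence (460/530 nm); Hill fits gave IC50 and efficacy.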

Chain of Thyroid hormone receptor beta (Homo sapiens) (P10828 whole entry, looked up): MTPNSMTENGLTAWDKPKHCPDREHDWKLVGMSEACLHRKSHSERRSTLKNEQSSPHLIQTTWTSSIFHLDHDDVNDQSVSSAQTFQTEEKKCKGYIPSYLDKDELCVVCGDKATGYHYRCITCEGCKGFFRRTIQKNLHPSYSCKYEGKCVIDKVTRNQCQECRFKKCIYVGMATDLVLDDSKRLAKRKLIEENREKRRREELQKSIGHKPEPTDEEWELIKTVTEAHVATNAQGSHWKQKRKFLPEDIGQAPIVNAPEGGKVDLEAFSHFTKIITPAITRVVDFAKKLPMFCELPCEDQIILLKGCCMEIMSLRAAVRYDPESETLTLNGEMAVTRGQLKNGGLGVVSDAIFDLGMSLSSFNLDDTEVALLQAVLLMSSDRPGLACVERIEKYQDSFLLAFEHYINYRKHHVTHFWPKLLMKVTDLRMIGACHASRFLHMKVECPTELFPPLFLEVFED

C=CC(C)=O
inactive: Potency [1] > 92 µM | activity change, negative = cytotoxicity [2] 3.67% | outcome [3] | Potency [4] | Potency [5] | Potency [6] | Potency [7] | Potency [8] | Potency [9] | Potency [10] | Potency [11] | Potency [12] | Potency [13] | Potency [14] | Potency [15] | Potency [16] | Potency [17] | Potency [18] | Potency [19]

Cc1cccc(C#N)c1
inactive: Potency [1] > 92 µM | activity change, negative = cytotoxicity [2] -2.18% | outcome [3] | Potency [4] | Potency [5] | Potency [6] | Potency [7] | Potency [8] | Potency [9] | Potency [10] | Potency [11] | Potency [12] | Potency [13] | Potency [14] | Potency [15] | Potency [16] | Potency [17] | Potency [18] | activity change % (negative = inhibition) [20] 7.42% | Potency [19]

CCCCOCCOP(=O)(OCCOCCCC)OCCOCCCC
inactive: Potency [1] > 92 µM | activity change, negative = cytotoxicity [2] -1.66% | outcome [3] | Potency [4] | Potency [5] | Potency [6] | Potency [7] | Potency [8] | Potency [9] | Potency [10] | Potency [11] | Potency [12] | Potency [13] | Potency [14] | Potency [15] | Potency [16] | Potency [17] | Potency [18] | activity change % (negative = inhibition) [20] -2.2% and -9.56% | Potency [19]

Clc1nc(Cl)nc(Cl)n1
inactive: Potency [1] > 92 µM | activity change, negative = cytotoxicity [2] -4.85% | outcome [3] | Potency [4] | Potency [5] | Potency [6] | Potency [7] | Potency [8] | Potency [9] | Potency [10] | Potency [11] | Potency [12] | Potency [13] | Potency [14] | Potency [15] | Potency [16] | Potency [17] | Potency [18] | activity change % (negative = inhibition) [20] -1.04% | Potency [19]

CC(=O)[O-].CC(=O)[O-].O.O.O.[Pb+2]
inactive: Potency [1] > 92 µM | activity change, negative = cytotoxicity [2] 13.3% and 9.03% | outcome [3] | Potency [4] | Potency [5] | Potency [6] | Potency [7] | Potency [8] | Potency [9] | Potency [10] | Potency [11] | Potency [12] | Potency [13] | Potency [14] | Potency [15] | Potency [16] | Potency [17] | Potency [18] | activity change % (negative = inhibition) [20] -0.227% | Potency [19]

CC(C)(C)C(=O)C(Oc1ccc(Cl)cc1)n1cncn1 (stereo not given)
inactive: activity change % (negative = inhibition) [20] -2.73% and -13.2%

CCCC(=O)Cl
inactive: Potency [1] > 92 µM | activity change, negative = cytotoxicity [2] 1.63% | outcome [3] | Potency [4] | Potency [5] | Potency [6] | Potency [7] | Potency [8] | Potency [9] | Potency [10] | Potency [11] | Potency [12] | Potency [13] | Potency [14] | Potency [15] | Potency [16] | Potency [17] | Potency [18] | activity change % (negative = inhibition) [20] 3.8% | Potency [19]
